Measurements reported in PubChem BioAssay (NCATS).
Results filed as inconclusive are left out. Active and inactive are the calls of the source. Unless noted, the call rests on the fitted dose curve; in most records, active means well fitted curve in either direction with a large enough effect (not every such curve was filed as active); inconclusive means small, poorly fitted or top-dose-only effect, or another doubt; inactive means flat fitted curve, though single readings scatter.

Legend:
[1] = target: Lysosomal acid glucosylceramidase (Homo sapiens) (UniProt P04062); test: Glucocerebrosidase-p2 (AID 348; in the data active means potency below about 10 µM; further: potency means the concentration at half of the fitted maximal effect); conditions: purified GBA, blue fluorogenic substrate, 40 min
In short: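 Normal human glucocerebrosidase (0.2 nM) with blue fluorogenic substrate (80 uM final) in citrate/phosphate pH 5.9 with 10mM sodium taurocholate, 0.01% tween-20; 40 min RT, NaOH/glycine stop; fluorescence Ex 365/Em 440; AC50 from a titration from 0.6 nM upwards.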

[2] = AP1 Signaling Pathway (AID 357); conditions: ME-180 AP-1-bla reporter, EGF-induced, beta-lactamase ratio, 5 h; at 7.69 µM (top of the series) unless noted;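 further: ME-180 reporter cells stimulated with EGF at its EC50 level; on the % scale 0 is the no-effect control and ±100 the full control effect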
In short: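 A ratiometric CCF4 readout (405 nm excitation; 460 and 530 nm emission) quantified AP-1-driven beta-lactamase in ME-180 cells after 5 h with compound and EC50 EGF; AC50 values were derived for activators and inhibitors.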

[3] = NFAT Signaling Pathway (AID 444); conditions: Jurkat NFAT-bla M1, carbachol, beta-lactamase ratio, 5 h; at 7.69 µM (top of the series) unless noted;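 further: carbachol stimulus at about its EC50 of 1 µM final; on the % scale 0 is the no-effect control and ±100 the full control effect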
In short: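 Jurkat cells carrying an NFAT-driven β-lactamase reporter and co-transfected muscarinic M1 receptor were treated with compound plus carbachol (1 uM final, an EC50 level) for 5 h at 37 °C. CCF4 loading followed for 1 h at RT; 460/530 nm ratio gave %activity.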

[4] = Stat Signaling Pathway (AID 446); conditions: ME-180 (cervical carcinoma) SIE beta-lactamase reporter, IL-6 stimulated, 5 h; at 7.69 µM (top of the series) unless noted;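 further: ME-180 cervical cancer cells given 40 pM IL-6 alongside compound; SIE-controlled beta-lactamase reporter measured as 460/530 nm FRET emission ratio; on the % scale 0 is the no-effect control and ±100 the full control effect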
In short: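 Normalization used AC90 stimulation (300 pM IL-6) and AC90 inhibition (125 nM pan-JAK inhibitor at 40 pM IL-6). The underlying signal is SIE-driven beta-lactamase in ME-180 cells after 5 h IL-6 exposure with compound.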

[5] = target: Glucocorticoid receptor (Homo sapiens) (UniProt P04150); test: GR-GFP Redistribution (AID 450;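 active means compounds whose dose series gives a full or clear partial fitted curve of increased nuclear translocation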; further: potency means the concentration at half of the fitted maximal effect); conditions: U2OS GR-GFP nuclear translocation, laser cytometry, 2 h
[6] = target: Glucocorticoid receptor (Homo sapiens) (UniProt P04150); test: GR-EFC Redistribution (AID 451; calls by dose curve; further: potency means the concentration at half of the fitted maximal effect); conditions: CHO-K1 GR-EFC translocation, beta-gal luminescence, 2 h
In short: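 CHO-K1 cells stably expressing nuclear-localized β-gal enzyme acceptor and GR fused C-terminally to the enzyme donor fragment; ligand-driven nuclear translocation restores β-gal by complementation. Compounds titrated up to 46 uM final, 2 h at 37 °C; luminescence read.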

[7] = target: Mitogen-activated protein kinase 10 (Mus musculus) (UniProt Q61831); test: JNK3 AlphaScreen Assay (AID 530); conditions: JNK3 lysate, c-Jun phosphorylation; series mostly up to 57.1 µM;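 further: kinase came from lysate of stimulated human HepG2 cells; signal reports phosphorylation of biotinylated GST-cJun 1-79 at Ser73 with 10 µM ATP; on the % scale 0 is the no-effect control and ±100 the full control effect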
In short: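 Phosphorylation of biotinylated GST-cJun(1-79) at Ser73 is measured by AlphaScreen proximity luminescence. Enzyme is JNK3 in HepG2 lysates activated with interleukin-1beta and tumor necrosis factor alpha; ATP is 10 uM final.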

[8] = target: 3',5'-cyclic-AMP phosphodiesterase 4B (Homo sapiens) (UniProt Q07343); test: qHTS Assay for Inhibitors of PDE-IV (AID 607; active means well fitted activation curve with a large enough effect in the main read-out, with a control signal flat, not every such curve was filed as active; further: % of control where 0% means no effect); conditions: HEK293 ACTOne CNG channel cells, membrane potential fluorescence; series mostly up to 22.9 µM
In short: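 HEK293 ACTOne cells with CNG channel (1000/well), endogenous PDE4; membrane potential dye, compounds up to 22.9 uM final. Fluorescence Ex 535/Em 590; RO 20-1724 (100 uM final) as reference.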

[9] = qHTS Assay for Lipid Storage Modulators (AID 1519; calls by dose curve); conditions: Drosophila S3 cells, BODIPY lipid droplet/cell ratio, laser cytometry, cells loaded with oleic acid; for activity change, negative = inhibition: at 57.5 µM (top of the series)
In short: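 Cells seeded at 5,000 per well were treated with compounds over a concentration series and loaded with oleic acid (400 uM, as added). Lipid droplet fluorescence (488 nm excitation, 500-530 nm channel) was read by laser-scanning cytometry and normalized to 20 uM Triacsin C.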

[10] = target: Dual specificity protein kinase CLK4 (Homo sapiens) (UniProt Q9HAZ1); test: qHTS Assay for Inhibitors of CDC-like Kinase 4 (ADP-Glo Assay) (AID 1771; active means well fitted curve in the direction sought with a large enough effect; an effect the other way counts as inactive or inconclusive; further: nearly all actives have a fitted effect of over 70% in size; further: potency means the concentration at half of the fitted maximal effect); conditions: recombinant CLK4, ADP-Glo luminescence; series mostly up to 80 µM
In short: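 ADP production was read by ADP-Glo luminescence after residual ATP depletion, following 1 h room-temperature reaction of 25 nM Clk4, 1 uM ATP and 100 uM RS peptide with MgCl2, EGTA, DTT and Triton X-100.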

[11] = target: Dual specificity protein kinase CLK4 (Homo sapiens) (UniProt Q9HAZ1); test: qHTS Assay for Inhibitors of CDC-like Kinase 4 (ADP-FP Assay) (AID 1795; active means well fitted curve in the direction sought with a large enough effect; an effect the other way counts as inactive or inconclusive;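 further: recombinant human CLK4 phosphorylating RS repeat peptide at 1 µM ATP; on the % scale 0 is the no-effect control and ±100 the full control effect; nearly all actives have a fitted effect of over 60% in size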); conditions: Transcreener ADP fluorescence polarization; series mostly up to 50 µM
In short: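 FP readout: Orange Transcreener ADP2 tracer (4 nM) plus ADP antibody, read after 30 min at room temperature. Kinase step: 6.25 nM Clk4, 100 uM RS peptide, 1 uM ATP, pH 7.5, 1 h.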

[12] = target: Ubiquitin carboxyl-terminal hydrolase 1 (Homo sapiens) (UniProt O94782); test: Inhibitors of USP1/UAF1: Pilot qHTS (AID 504865; active means well fitted curve in the direction sought with a large enough effect; an effect the other way counts as inactive or inconclusive;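 further: rhodamine fluorescence freed from ubiquitin-rhodamine substrate followed over time; top concentration of the series differs between compounds; on the % scale 0 is the no-effect control and ±100 the full control effect; nearly all actives have a fitted effect of over 35% in size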); conditions: purified USP1/UAF1, Ub-rhodamine cleavage fluorescence; series mostly up to 54.9 µM
In short: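 1nM USP1/UAF1 + cpd, 15 min RT; start w/ Ub-Rho 150nM final; kinetic FL 480/540 nm, 6 reads q60 s. Buffer 50mM HEPES pH 7.8, 0.5mM EDTA, 1mM TCEP, 0.01% Tween-20, 0.1 mg/ml BSA.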

[13] = target: Cytochrome P450 1A2 (Homo sapiens) (UniProt P05177); test: p450-cyp1a2 (AID 410; calls by dose curve; further: potency means the concentration at half of the fitted maximal effect); conditions: recombinant CYP1A2, luciferin-ME demethylation, luminescence; series mostly up to 57 µM
In short: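 Luminescent demethylation readout: Luciferin-ME (100uM, equal to Km) turned over by 20nM CYP1A2 for 60 min at room temperature after NADPH regeneration addition, following 10 min compound preincubation. Normalization used 57 uM furafylline as full inhibition.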

[14] = target: Dual specificity protein kinase CLK4 (Homo sapiens) (UniProt Q9HAZ1); test: qHTS Assay for Inhibitors of CDC-like Kinase 4 (Kinase-Glo Assay) (AID 1770; active means well fitted curve in the direction sought with a large enough effect; an effect the other way counts as inactive or inconclusive; further: potency means the concentration at half of the fitted maximal effect; nearly all actives have a fitted effect of over 65% in size); conditions: recombinant Clk4, Kinase-Glo ATP depletion luminescence; series mostly up to 66.7 µM
In short: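 Readout: Kinase-Glo luminescence from ATP left after a 4.5 h room-temperature reaction of 25 nM Clk4 with 100 uM RS peptide and 1 uM ATP (final). Buffer: 25 mM Tris pH 7.5, 10 mM MgCl2.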

[15] = target: Cytochrome P450 3A4 (Homo sapiens) (UniProt P08684); test: qHTS Assay for Activators of Cytochrome P450 3A4 (AID 885; active means well fitted curve in the direction sought with a large enough effect; an effect the other way counts as inactive or inconclusive; further: nearly all actives have a fitted effect of over 65% in size); conditions: recombinant CYP3A4, Luciferin-PPXE luminescence, 60 min; series mostly up to 57.1 µM
In short: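 Human CYP3A4 dealkylates Luciferin-PPXE to luciferin, which luciferase detection converts to light. Substrate was at its KM (25uM), buffer 200mM KPO4, reaction 60 min at RT.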

[16] = measured here: cell count channel max response
[17] = measured here: lipid channel max response

Chain of Lysosomal acid glucosylceramidase (Homo sapiens) (P04062 whole entry, looked up): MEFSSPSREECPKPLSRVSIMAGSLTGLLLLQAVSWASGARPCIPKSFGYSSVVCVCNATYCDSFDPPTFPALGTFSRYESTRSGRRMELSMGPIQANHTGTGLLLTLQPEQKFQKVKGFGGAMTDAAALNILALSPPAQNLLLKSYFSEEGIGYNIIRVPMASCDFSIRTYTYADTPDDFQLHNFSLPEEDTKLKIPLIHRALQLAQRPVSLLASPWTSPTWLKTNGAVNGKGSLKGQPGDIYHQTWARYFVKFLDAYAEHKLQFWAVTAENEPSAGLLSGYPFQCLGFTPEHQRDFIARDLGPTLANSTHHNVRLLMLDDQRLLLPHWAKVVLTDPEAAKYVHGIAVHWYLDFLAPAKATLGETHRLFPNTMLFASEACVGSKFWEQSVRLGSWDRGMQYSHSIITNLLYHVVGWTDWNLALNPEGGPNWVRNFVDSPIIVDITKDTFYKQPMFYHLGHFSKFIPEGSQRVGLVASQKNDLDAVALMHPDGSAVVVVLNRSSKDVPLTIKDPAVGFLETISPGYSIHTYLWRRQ
Chain of 3',5'-cyclic-AMP phosphodiesterase 4B (Homo sapiens) (Q07343 whole entry, looked up): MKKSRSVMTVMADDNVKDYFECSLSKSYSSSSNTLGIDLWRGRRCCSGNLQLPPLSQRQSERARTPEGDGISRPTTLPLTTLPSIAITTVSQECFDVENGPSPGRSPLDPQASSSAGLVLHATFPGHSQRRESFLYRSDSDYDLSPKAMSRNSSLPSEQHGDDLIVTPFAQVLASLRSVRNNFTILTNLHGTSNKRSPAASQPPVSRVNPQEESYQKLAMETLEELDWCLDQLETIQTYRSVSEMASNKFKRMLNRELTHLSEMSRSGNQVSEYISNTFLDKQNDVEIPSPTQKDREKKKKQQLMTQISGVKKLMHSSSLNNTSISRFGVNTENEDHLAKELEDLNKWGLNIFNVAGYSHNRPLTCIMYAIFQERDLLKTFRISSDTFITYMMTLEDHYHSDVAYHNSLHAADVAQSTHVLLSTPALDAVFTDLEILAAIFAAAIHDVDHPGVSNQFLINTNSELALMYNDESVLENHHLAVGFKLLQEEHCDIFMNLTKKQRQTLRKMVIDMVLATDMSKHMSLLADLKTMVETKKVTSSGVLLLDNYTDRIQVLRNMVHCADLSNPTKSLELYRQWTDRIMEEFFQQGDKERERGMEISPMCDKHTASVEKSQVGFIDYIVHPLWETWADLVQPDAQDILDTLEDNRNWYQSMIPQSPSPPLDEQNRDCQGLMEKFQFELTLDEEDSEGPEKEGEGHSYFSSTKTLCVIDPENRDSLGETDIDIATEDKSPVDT
Chain of Cytochrome P450 3A4 (Homo sapiens) (P08684 whole entry, looked up): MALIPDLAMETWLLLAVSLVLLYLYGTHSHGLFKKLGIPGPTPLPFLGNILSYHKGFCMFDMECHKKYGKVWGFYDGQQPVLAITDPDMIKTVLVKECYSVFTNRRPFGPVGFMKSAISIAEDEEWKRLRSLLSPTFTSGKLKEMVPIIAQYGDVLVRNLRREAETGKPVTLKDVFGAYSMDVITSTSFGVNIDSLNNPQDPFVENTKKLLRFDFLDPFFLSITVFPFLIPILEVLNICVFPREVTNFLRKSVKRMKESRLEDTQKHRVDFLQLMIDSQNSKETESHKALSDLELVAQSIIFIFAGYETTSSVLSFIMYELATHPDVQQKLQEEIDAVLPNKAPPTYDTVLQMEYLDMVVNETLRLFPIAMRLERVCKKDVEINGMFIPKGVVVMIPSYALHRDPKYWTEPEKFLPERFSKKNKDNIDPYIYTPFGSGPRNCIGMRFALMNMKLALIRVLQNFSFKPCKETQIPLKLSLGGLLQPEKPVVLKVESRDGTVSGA
Chain of Glucocorticoid receptor (Homo sapiens) (P04150 whole entry, looked up, the tested form may be a part): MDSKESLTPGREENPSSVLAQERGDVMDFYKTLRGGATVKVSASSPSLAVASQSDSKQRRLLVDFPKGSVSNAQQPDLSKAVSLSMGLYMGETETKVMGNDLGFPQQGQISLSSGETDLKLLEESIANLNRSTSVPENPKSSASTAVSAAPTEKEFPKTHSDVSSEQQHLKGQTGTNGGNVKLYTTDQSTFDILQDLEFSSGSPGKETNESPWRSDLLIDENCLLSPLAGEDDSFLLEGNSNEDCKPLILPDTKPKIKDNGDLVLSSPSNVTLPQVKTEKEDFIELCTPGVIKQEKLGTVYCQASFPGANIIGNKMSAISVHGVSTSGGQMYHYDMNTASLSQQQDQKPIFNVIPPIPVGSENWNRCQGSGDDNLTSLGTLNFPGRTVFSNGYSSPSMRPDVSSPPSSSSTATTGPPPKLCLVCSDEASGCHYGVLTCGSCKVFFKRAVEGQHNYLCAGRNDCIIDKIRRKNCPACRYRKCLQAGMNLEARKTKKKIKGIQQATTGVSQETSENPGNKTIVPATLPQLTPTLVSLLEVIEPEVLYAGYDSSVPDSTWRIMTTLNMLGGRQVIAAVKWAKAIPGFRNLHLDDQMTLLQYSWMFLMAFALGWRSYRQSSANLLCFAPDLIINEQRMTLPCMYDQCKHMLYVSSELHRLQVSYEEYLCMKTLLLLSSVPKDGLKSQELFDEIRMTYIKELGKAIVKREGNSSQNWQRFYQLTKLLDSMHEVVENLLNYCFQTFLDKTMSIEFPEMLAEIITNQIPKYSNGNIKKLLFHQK
Chain of Dual specificity protein kinase CLK4 (Homo sapiens) (Q9HAZ1 whole entry, looked up): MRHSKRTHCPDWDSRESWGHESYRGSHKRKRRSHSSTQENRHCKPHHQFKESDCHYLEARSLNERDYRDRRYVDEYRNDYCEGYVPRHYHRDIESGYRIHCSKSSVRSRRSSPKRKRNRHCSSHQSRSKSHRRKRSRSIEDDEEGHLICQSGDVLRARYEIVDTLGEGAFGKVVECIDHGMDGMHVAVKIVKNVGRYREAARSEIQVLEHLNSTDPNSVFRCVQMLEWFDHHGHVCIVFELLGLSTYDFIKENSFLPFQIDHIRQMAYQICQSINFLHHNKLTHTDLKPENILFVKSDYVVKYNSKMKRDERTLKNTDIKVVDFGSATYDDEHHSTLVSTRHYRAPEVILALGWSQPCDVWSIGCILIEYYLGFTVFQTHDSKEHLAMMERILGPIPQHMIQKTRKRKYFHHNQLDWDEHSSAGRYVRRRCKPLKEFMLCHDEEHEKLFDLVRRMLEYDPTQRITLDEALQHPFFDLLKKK
Chain of Ubiquitin carboxyl-terminal hydrolase 1 (Homo sapiens) (O94782 whole entry, looked up): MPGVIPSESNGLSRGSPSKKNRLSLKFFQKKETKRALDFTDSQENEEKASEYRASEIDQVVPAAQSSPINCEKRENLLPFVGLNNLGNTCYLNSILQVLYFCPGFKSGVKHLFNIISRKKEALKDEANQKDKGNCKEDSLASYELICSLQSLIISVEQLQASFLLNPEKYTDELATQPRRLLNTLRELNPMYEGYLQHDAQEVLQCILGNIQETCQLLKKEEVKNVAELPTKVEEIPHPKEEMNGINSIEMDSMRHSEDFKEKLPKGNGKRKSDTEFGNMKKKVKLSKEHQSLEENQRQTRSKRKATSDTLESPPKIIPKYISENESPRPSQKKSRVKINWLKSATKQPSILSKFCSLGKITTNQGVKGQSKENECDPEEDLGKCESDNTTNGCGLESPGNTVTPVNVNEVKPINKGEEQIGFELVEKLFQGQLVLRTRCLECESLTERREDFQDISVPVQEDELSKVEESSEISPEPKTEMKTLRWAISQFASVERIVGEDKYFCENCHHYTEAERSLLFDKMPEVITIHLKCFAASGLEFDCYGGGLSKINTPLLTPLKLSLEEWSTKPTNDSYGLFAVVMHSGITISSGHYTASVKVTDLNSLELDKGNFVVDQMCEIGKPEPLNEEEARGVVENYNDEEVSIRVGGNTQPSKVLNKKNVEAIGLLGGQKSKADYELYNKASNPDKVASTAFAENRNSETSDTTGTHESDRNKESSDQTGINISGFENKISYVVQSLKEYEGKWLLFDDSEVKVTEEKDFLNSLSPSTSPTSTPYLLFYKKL
Chain of Cytochrome P450 1A2 (Homo sapiens) (P05177 whole entry, looked up): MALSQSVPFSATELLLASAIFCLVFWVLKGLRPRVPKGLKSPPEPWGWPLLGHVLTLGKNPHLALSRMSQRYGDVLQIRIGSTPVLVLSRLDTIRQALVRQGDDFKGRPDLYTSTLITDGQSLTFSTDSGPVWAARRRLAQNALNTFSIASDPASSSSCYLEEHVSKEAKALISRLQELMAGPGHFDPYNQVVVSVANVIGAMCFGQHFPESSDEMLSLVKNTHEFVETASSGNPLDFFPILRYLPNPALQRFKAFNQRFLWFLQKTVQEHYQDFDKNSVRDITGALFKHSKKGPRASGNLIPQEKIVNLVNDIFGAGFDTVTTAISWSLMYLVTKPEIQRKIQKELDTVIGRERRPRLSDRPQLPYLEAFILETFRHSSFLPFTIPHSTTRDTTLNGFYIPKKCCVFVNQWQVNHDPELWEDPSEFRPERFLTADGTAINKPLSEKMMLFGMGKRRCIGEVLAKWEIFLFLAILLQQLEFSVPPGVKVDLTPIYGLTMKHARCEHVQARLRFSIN

Cn1c(=O)c(-c2ccc(F)cc2)nc2cnc(OCc3ccccc3)nc21
10.2%: max response [9, 17]
inactive: Potency [1] > 11.4 µM | activity change, negative = inhibition [2] 14.6% | activity change, negative = inhibition [3] 19.9% | activity, negative = inhibition [4] -11.9% | Potency [5] > 9.22 µM | Potency [6] > 46 µM | Potency [7] | Potency [8] | activity change, negative = inhibition [9] 5.66% | Potency [10] | Potency [11] | Potency [12]
7.28%: max response [9, 16]

Clc1ccccc1-c1ccc2ncnc(NC3CCNCC3)c2c1
active: Potency [13] 15.8 µM | Potency [14] 25.1 µM | Potency [10] 22.4 µM
1.92%: max response [9, 17]
0.483%: max response [9, 16]
inactive: Potency [1] > 11.4 µM | activity change, negative = inhibition [3] -8.44% | activity, negative = inhibition [4] -0.786% | Potency [6] > 46 µM | Potency [7] | Potency [8] | activity change, negative = inhibition [9] 1.65% | Potency [12]

COc1ccccc1-c1ccc2ncnc(Nc3ccccc3)c2c1
active: Potency [13] 2.51 µM | Potency [14] 15.8 µM | Potency [10] 15.8 µM
inactive: Potency [1] > 11.4 µM | activity change, negative = inhibition [3] 10.9% | activity, negative = inhibition [4] 9.56% | Potency [5] > 46 µM | Potency [6] > 46 µM | Potency [7] | Potency [15] | activity change, negative = inhibition [9] -15.1% | Potency [12]
-29%: max response [9, 17]
-15.8%: max response [9, 16]

COCCn1c(=O)c(C)nc2cnc(Nc3cccc(OC)c3)nc21
inactive: Potency [1] > 11.4 µM | activity change, negative = inhibition [2] 7.44% | activity change, negative = inhibition [3] 5.07% | activity, negative = inhibition [4] -7.83% | Potency [5] > 9.22 µM | Potency [6] > 46 µM | Potency [7] | Potency [8] | Potency [15] | activity change, negative = inhibition [9] -6.39% | Potency [12]
-22.1%: max response [9, 17]
-14.8%: max response [9, 16]
active: Potency [13] 1 µM | Potency [14] 15.8 µM | Potency [10] 25.1 µM

COc1ccccc1-c1ccc2ncnc(NCCNC(C)=O)c2c1
active: Potency [13] 5.01 µM | Potency [14] 11.2 µM | Potency [10] 15.8 µM
-6.93%: max response [9, 16]
-7.23%: max response [9, 17]
inactive: Potency [1] > 11.4 µM | activity change, negative = inhibition [2] 11.9% | activity change, negative = inhibition [3] 3.1% | activity, negative = inhibition [4] -8.48% | Potency [5] > 46 µM | Potency [6] > 46 µM | Potency [7] | Potency [8] | Potency [15] | activity change, negative = inhibition [9] 1.76% | Potency [12]

COc1ccc(-n2c(=O)c(-c3ccc(F)cc3)nc3cnc(N4CCNCC4)nc32)cc1
12.6%: max response [9, 17]
11.2%: max response [9, 16]
inactive: Potency [1] > 11.4 µM | activity change, negative = inhibition [2] -1.98% | activity change, negative = inhibition [3] 27.8% | activity, negative = inhibition [4] 9.23% | Potency [5] > 9.22 µM | Potency [6] > 46 µM | Potency [7] | Potency [8] | activity change, negative = inhibition [9] 0.369% | Potency [10] | Potency [11] | Potency [12]
